PubChem BioAssay (NCATS)
Inconclusive results are not listed. Calls of active or inactive are those of the source. Calls follow the shape of the dose curve; as a rule, active = well fitted inhibition curve with a large enough effect; inconclusive = small, poorly fitted or top-dose-only effect; inactive = no such curve, though single readings can be large or run the other way.

Biological target: N-terminal Xaa-Pro-Lys N-methyltransferase 1 (Homo sapiens) (UniProt Q9BV86)
Experiment: Confirmatory qHTS for Inhibitors of N-terminal methyltransferase 1 (NTMT1): MTaseGlo Assay (AID 1645874); also: nearly all actives have a fitted effect of over 65% in size
Settings: NTMT1 enzyme, MTase-Glo SAH luminescence; series mostly up to 100 µM
Excerpt: Assay Submitter (PI): Rong Huang Ph.D.
Purdue University, West Lafayette, IN 47907
The N-terminal methytransferase 1 is the first methyltransferase that methylates protein alpha-N-amines and plays an important role in regulating cell mitosis, chromatin interactions and DNA repair. It is observed to be over-expressed in various cancer patient tissues like malignant melanoma and colorectal cancer tissues. Knockdown of NTMT1 in cancer cells causes cell mitotic defects and enhances sensitivity to DNA damaging chemotherapeutics. […] These critical cellular processes in which NTMT1 is implicated, coupled with emerging links to cellular dysfunction, strengthen the inference that NTMT1 is a compelling novel anticancer target. Progress have been made in understanding the molecular properties of NTMT1 and the biological consequences of protein alpha-N-terminal methylation, but there are no specific small molecule probes available for NTMT1 to fully characterize its MTase activity. To address this unmet need, a panel of assay is created and established to enable quantitative high-throughput screening (qHTS) for novel, potent, and selective small molecule NTMT1 inhibitors. Two orthogonal qHTS that use different reagents (ThioGlo vs. MTaseGlo) are developed for primary robotic screening against the NCATS chemical library of more than 400,000 small molecules. Identified inhibitors are reacquired, validated, and further characterized.
MTaseGlo Assay is a luminescence screen that measure the activity of methyltransferases based on the reaction product S-adenosyl homocysteine (SAH). The substrate SAM is converted to SAH upon enzyme activation. MTase-Glo reagent and detection solution convert SAH to ATP and measure the light from the luciferase reaction.
Materials: NTMT1 enzyme, substrate SPKRIA, control peptide RCC1-6 is provided by the Huang laboratory.
SEQUENCE No. (e.g., 1, 2, 3, etc.); […] (e.g., Cells, Incubation, Reagent, etc.); VALUE; DESCRIPTION
1; Enzyme; 3 uL; Dispense enzyme mixture (final concentrations of 125 nM NTMT1 and 100 uM SAM) into Greiner 1536-well white / solid bottom assay plate (Greiner Bio One, Monroe, NC).
2; Compounds; 23 nL; Compounds and controls were transferred via a Kalypsys Pin Tool (Wako USA) equipped with a 1536-slotted pin array (Wako Automation, Richmond, VA)
3; Incubation; 15 min; Incubate at room temperature
4; Substrate; 1 uL; Dispense 1 uL of substrate at final concentration of 1 uM. Buffer solution was dispensed in control wells. The assay plate was covered with metal lids.
5; Incubation; 30 min; Incubate at room temperature, protected from lights.
6; Reagent; 1 uL; Dispensed 5x MTase-Glo detection reagent (R) into the assay plate. The plate was covered with metal lids.
7; Incubation; 30 min; Incubate the assay plates at room temperature in the dark to allow for SAH to be converted to ADP.
8; Reagent; 5 uL; Dispense 5 uL of 1x MTase-Glo Detection Solution (R) to allow for ADP to be converted to ATP which was then detected with a luciferase reaction.
9; Centrifuge; 15 sec; Centrifuge the assay plate for 15 seconds at 1000 RPM.
10; Incubation; 30 min; Assay plates were incubation at room temperature in the dark.
11; Detection; Luminescence; Plates were read on ViewLux detector (PerkinElmer). Data were normalized to no-enzyme (0% activity) and no-inhibitor (DMSO; 100%) controls, and the resulting percent inhibition data were fitted to a 4-parameter Hill equation using GraphPad Prism.
Potency is read from the fitted curve at half-maximal effect.

Sequence of N-terminal Xaa-Pro-Lys N-methyltransferase 1 (Homo sapiens) (Q9BV86 whole entry, looked up): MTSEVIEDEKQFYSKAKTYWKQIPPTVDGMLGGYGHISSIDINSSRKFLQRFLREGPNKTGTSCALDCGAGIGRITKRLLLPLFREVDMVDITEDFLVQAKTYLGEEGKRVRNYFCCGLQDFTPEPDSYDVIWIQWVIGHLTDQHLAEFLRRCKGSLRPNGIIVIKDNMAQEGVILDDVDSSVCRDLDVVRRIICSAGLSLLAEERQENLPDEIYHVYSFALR

SMILES	Potency
COc1ccccc1C(=O)Nc1onc2c1CCCC2	inactive
COc1cc2c(NC3CCN(C(C)C)CC3)nc(N3CCCN(CC4CCCCC4)CC3)nc2cc1OCCCN1CCCC1	34.5 µM (active)
Cc1ccc(Nc2ncnc3c2cnn3-c2ccccc2)c(C)c1	3.98 µM (active)
COc1cc2c(NC3CCN(C(C)C)CC3)nc(N3CCCCC3)nc2cc1OCCCN1CCCCC1	38.8 µM (active)
CSc1ccc(/C=C/c2nc3ccccc3n2S(=O)(=O)c2cccc(Cl)c2)cc1	8.51 µM (active)
Cc1cccc(NC(=O)c2sc3nc(-c4cc5ccc(O)cc5oc4=O)[nH]c(=O)c3c2C)c1	6.02 µM (active)
Fc1cc(Nc2nc(-c3ccncc3)nc3ccccc23)ccc1N1CCNCC1	21.8 µM (active)
CCOc1ccccc1N1CC(c2nc3ccccc3n2CCCCOc2cc(C)ccc2C)CC1=O (stereo not given)	inactive
CC(NC(=O)c1sc2ncccc2c1-n1cccc1)c1ccccc1 (stereo not given)	28.2 µM (active)
COc1cccc(-c2n[nH]c3c2C(c2cccc(O)c2)N(C)C3=O)c1 (stereo not given)	44.7 µM (active)
CC(C)CCNc1ncnc2c1cnn2-c1cccc(Cl)c1	14.1 µM (active)
COc1cc2nc(N3CCOCC3)nc(NC(C)C)c2cc1OC	34.5 µM (active)
Oc1cccc(Nc2cc(-c3ccccc3)ncn2)c1	39.8 µM (active)
O=S(=O)(c1cccc(Cl)c1)n1c(/C=C/c2ccccc2Cl)nc2ccccc21	6.76 µM (active)
CCCOc1ccccc1C(=O)Nc1nc2c(s1)CCCC2	inactive
N#CNC(=O)c1ccc(-n2cccc2/C=C2\NC(=O)N(CC(=O)Nc3ccc(F)cc3)C2=O)cc1	7.58 µM (active)
Cc1ccc(-n2ncc3c(NCCCN(C)C)ncnc32)cc1Cl	39.8 µM (active)
C=CC(=O)N1CC[C@@H](Oc2nc(Nc3ccc(N4CCC(N5CCN(C)CC5)CC4)cc3)c(C(N)=O)nc2CC)C1	4.15 µM (active)
COc1ccc(C(=O)Nc2onc3c2CCCC3)cc1	inactive
COc1c/c(=C2\C=c3ccccc3=N2)[nH]/c1=C/c1[nH]c(C)cc1C	35 µM (active)

SMILES	Potency
COc1cc2c(NC3CCN(C(C)C)CC3)nc(N3CCCN(c4ccccc4)CC3)nc2cc1OCCCN1CCCC1	55.5 µM (active)
O=C(Nc1onc2c1CCCC2)c1ccccc1	inactive
O=C(Nc1cccc(Cl)c1)c1c(NC(=O)C(F)(F)F)sc2c1CCCC2	5.4 µM (active)
O=C(Nc1nc2c(s1)CCCC2)c1ccccc1F	39.8 µM (active)
COc1ccc(Nc2ncnc3sc4c(c23)CCCC4)cc1	15.8 µM (active)
Cc1ccc2nc(-c3ccc(O)cc3)c(Nc3ccc(Cl)cc3)n2c1	inactive
CCCn1c(/C=C/c2ccccc2)nc2ccccc21	inactive
COc1ccc(C(=O)Nc2noc3ccccc23)cc1	39.8 µM (active)
O=C(CSc1nc(-c2ccc(F)cc2)nc2c1Cc1ccccc1O2)Nc1cccc(C(=O)O)c1	6.02 µM (active)
Cc1ccc(-n2ncc3c(NCCO)ncnc32)cc1Cl	31.6 µM (active)
COc1cc2nc(N3CCCCC3)nc(NC3CC3)c2cc1OC	34.5 µM (active)
Clc1ccc(-c2noc3ncnc(NC4CCCCC4)c23)cc1	15.8 µM (active)
Cc1cccc2nc(-c3ccc(Cl)s3)c(Nc3ccc4c(c3)OCCO4)n12	3.25 µM (active)
Cc1cc(F)ccc1S(=O)(=O)Nc1cnccc1C(=O)Nc1nc(-c2ccccc2)cs1	21.8 µM (active)
Cc1cccc(C(=O)Nc2sc3c(c2C(=O)O)CCCC3)c1	35.5 µM (active)
O=c1cc(-c2ccccc2)oc2ccc(O)cc12	20 µM (active)
COc1cc(-c2nc3ccc(Cl)cn3c2Nc2ccc3c(c2)OCCO3)ccc1O	5.15 µM (active)
Cc1cc(C)n2c(Nc3c(C)cccc3C)c(-c3ccsc3)nc2n1	inactive
Clc1cccc(-c2nc3ccccn3c2Nc2ccc3c(c2)OCCO3)c1	4.09 µM (active)
S=C(Nc1ccccn1)c1ccccn1	10.3 µM (active)
